In all, about 330,000 compounds went through this assay and about 1,900 (0.58%) were called active. Another 4% or so got no clear call; they are omitted. Cut-off read from the data, not from the text of the source: inconclusive = inhibition above about 70% without an active follow-up result; inactive = below that. A selection follows. Results with a measured potency or affinity are listed apart.

The assay is described as follows: M. tuberculosis growth inhibition, HTS (AID 449762).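 Note: bacterial growth assessed after seven days of incubation.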 The conditions noted are these: M. tuberculosis H37Rv growth inhibition, 7H9 media; at 25 µM; hits give high values.
Usually inhibition stands for the drop in the measured response relative to a control, in per cent. As for `CNC(=O)COC(=O)c1cc(=O)[nH]c2ccccc12`, the inhibition was -5.4% (inactive).
The result for `Cc1c2cnn(CC(=O)Nc3cccc(C(F)(F)F)c3)c(=O)c2c(C)n1Cc1ccccc1F` reads -1.26% (inactive); that for `O=C(CN1CCOc2ccccc21)N1CCCC1`, -8.18% (inactive); that for `O=C(CN1C(=O)COc2ccccc21)N1CCCC1`, -0.99% (inactive).
The result for `CC(C)c1ccc(NC2CCCN(C(=O)CCN3CCOCC3)C2)cc1` (centres undefined) reads 7.93% (inactive); that for `O=C(Nc1nc(-c2cc(Cl)sc2Cl)cs1)c1ccccc1`, -8.95% (inactive).
The result for `O=C(Nc1nc(-c2cc(Cl)sc2Cl)cs1)c1ccc(Br)s1` reads 1.67% (inactive).
Take `CCC1CCCCN1C(=O)c1noc(C(C)C)c1[N+](=O)[O-]` (centres undefined): the inhibition is 3.49% (inactive).
The result for `CC12CC3(C)CC(C)(C1)CC(C(N)=O)(C2)C3` reads -0.48% (inactive); that for `COc1ccccc1NC(=O)CSCc1cc(=O)n2ccsc2n1`, 3.56% (inactive); that for `Cc1ccc(C(C)C)c(OCC(O)CNC2CCCC2)c1` (centres undefined), 9.04% (inactive).
With `CCN(CCNCC(O)COCc1ccc(Cl)cc1)c1cccc(C)c1` (centres undefined), the inhibition was 57% (inactive).
Then `Cc1ccc(S(=O)(=O)Cc2ccc(C(=O)NCCCN3CCN(C)CC3)o2)cc1`, with -20.7% (inactive); and `O=C(Cn1c2ccc(F)cc2c2nc3n(c(=O)c21)CCS3)N1CCCC1`, with -4.92% (inactive).
Then `CCN(CC)S(=O)(=O)c1cccc(-c2csc(C)n2)c1`, with -1.32% (inactive); and `COc1cc(/C=N\Nc2nncn2N)ccc1OC(C)=O`, with -2.67% (inactive).
Then `COc1ccc(/C=N/Nc2nnc(C)n2N)cc1OC`, with 54.6% (inactive); and `Cc1cccc(C)c1-n1nnnc1SCSc1nnnn1-c1c(C)cccc1C`, with -0.17% (inactive).
In the case of `Cc1ccc(C)c(N2C(=O)CC(N3CCN(Cc4ccc5c(c4)OCO5)CC3)C2=O)c1` (centres undefined), the inhibition was -6.64% (inactive).
On to `CCOC(=O)C1=C(C)N=c2s/c(=C\c3ccc(OCC(=O)O)cc3)c(=O)n2C1c1ccccc1` (centres undefined), for which the inhibition was -2.68% (inactive).
Then `O=c1/c(=C\c2ccc(O)cc2)sc2nc(-c3ccccc3)c(-c3ccccc3)n12`, with -4.61% (inactive).
The result for `COc1cccc(CN(C)C(=O)/C=C/c2ccc(S(=O)(=O)N3CCCCCC3)cc2)c1` reads 4.38% (inactive); that for `Cc1cc(=O)oc2ccc(OCC(=O)N3CCc4ccccc43)cc12`, -7.76% (inactive).
The result for `COc1ccc(N/C(N)=N/c2nc(C)cc(=O)[nH]2)cc1` reads 4.61% (inactive).
Take `Cc1cc(=O)[nH]c(N=N/C(=N/Nc2ccccc2C)c2ccccc2)n1`: the inhibition is 68.7% (inactive).
Then `CCOc1ccccc1/C=N/Nc1ccc(Cl)nn1`, with 13.2% (inactive); and `Oc1ccc(/C=N/Nc2ccc(Cl)nn2)c(O)c1O`, with -6.06% (inactive).
The result for `C/C(=N\NC(N)=O)c1ccc(Cl)s1` reads -8.77% (inactive); that for `C/C(=N\NC(=S)NCc1ccccc1)c1ccc(Cl)s1`, -0.65% (inactive).
The result for `Cc1cccc(N(C)S(=O)(=O)c2c(C)noc2C)c1` reads 2.4% (inactive); that for `C/C(CC(=O)Nc1ccccn1)=N\NC(=O)c1ccccc1O`, -3.57% (inactive); that for `O=C(Nc1ccc2oc(-c3cccc4ccccc34)nc2c1)c1ncn[nH]1`, 9.87% (inactive).
Turning to `O=C(Nc1ccc2oc(-c3ccc(Cl)c(Cl)c3)nc2c1)c1ncn[nH]1`, the inhibition was 50.6% (inactive).
Then `CC(=O)N(C(C)=O)c1c(C#N)c(C)n(-c2ccccc2)c1C(=O)c1ccccc1`, with -0.27% (inactive); and `CCCC(=O)c1ccc(-c2ccccc2)cc1`, with 1.42% (inactive); and `Cc1ccc2nc(NC(=O)CN3C(=O)NC4(CCCCC4)C3=O)sc2c1`, with 5.87% (inactive).
The result for `COc1ccccc1NS(=O)(=O)c1cc(C(=O)NCCC(C)C)ccc1F` reads 16.6% (inactive).
Regarding `CCOC(=O)c1nc2sc3c(c2c(=O)[nH]1)CCCC3`, the inhibition was 2.32% (inactive).
Turning to `CC(C)CCOCc1nc2sc3c(c2c(=O)[nH]1)CCC(C)C3` (centres undefined), the inhibition is -5.2% (inactive).
Then `COC(=O)C1CCN(c2nc3ccccc3nc2C(C#N)C(=O)OCC(C)C)CC1` (centres undefined), with -4.17% (inactive).
The result for `COc1ccccc1NS(=O)(=O)c1cccc(NC(=O)C2CC2)c1` reads -4.5% (inactive); that for `O=[N+]([O-])c1ccc(OS(=O)(=O)Cc2ccccc2)cc1`, 4.45% (inactive); that for `COc1cc(OC)c(C#N)c(S(=O)(=O)Cc2ccccc2)c1`, -8.56% (inactive).
Then `O=C(CS(=O)(=O)c1cn(CC(=O)N2CCCC2)c2ccccc12)Nc1ccccc1F`, with 2.67% (inactive); and `Cc1c(C(c2ccc(F)cc2)c2c(C)n(C)n(-c3ccccc3)c2=O)c(=O)n(-c2ccccc2)n1C`, with 5.49% (inactive); and `COc1ccc(-c2csc(NC(CO)c3nc4ccccc4n3Cc3ccc(C)cc3)n2)cc1` (centres undefined), with 25.6% (inactive).
Regarding `OCCOCCn1c(C(CO)Nc2nc(-c3ccc(F)cc3)cs2)nc2ccccc21` (centres undefined), the inhibition is 6.37% (inactive).
Then `Cc1ccc(NCc2nc(SCC(=O)Nc3ccccc3)n[nH]2)cc1`, with -2.62% (inactive).
For the compound `COc1ccc(NC(=O)C(C)NS(=O)(=O)c2ccccc2)cc1Cl` (centres undefined), the inhibition is -8.72% (inactive).
The result for `COc1ccc(NC(=O)C(C)NS(=O)(=O)c2ccc(NC(C)=O)cc2)cc1Cl` (centres undefined) reads -1.73% (inactive).
The result for `COc1ccc(CCN=C(N)NS(=O)(=O)c2ccc(C)cc2)cc1OC` reads -1.62% (inactive).
Take `Cc1ccccc1C1c2[nH]c3ccccc3c2CCN1C(=O)c1ccc(=O)n(C)n1` (centres undefined): the inhibition was 53.9% (inactive).
Then `CCc1ccc(C2c3[nH]c4ccccc4c3CCN2C(=O)c2cc[n+]([O-])cc2)cc1` (centres undefined), with -3.85% (inactive).
The result for `COc1cc(N/C=C(\C(C)=O)c2ccccc2)cc(OC)c1` reads 4.79% (inactive); that for `O=C(Nc1ccc(OCc2ccccc2)cc1)c1ccccc1`, -2.87% (inactive); that for `COc1ccc(CCNCC(=O)Nc2ccc(OC(F)F)cc2)cc1`, -4.99% (inactive).
The result for `CCCCC1CCC(C(=O)N(CCCC)c2c(N)n(CCCC)c(=O)[nH]c2=O)CC1` (centres undefined) reads -9.54% (inactive).
For `CC1CCc2c(sc3nc(CN4CCOCC4)nc(N4CCc5ccccc5C4)c23)C1` (centres undefined), the inhibition is 6.42% (inactive).
Then `Clc1nc(CN2CCOCC2)nc2sc3c(c12)CCC3`, with 6.4% (inactive).
Turning to `CCc1ccccc1Nc1nc(N)nc(CSCC(=O)c2cc(C)n(C)c2C)n1`, the inhibition was -11.5% (inactive).
The result for `O=C(NCCCc1ccc(F)cc1)C1CCC(=O)N(CCCN2CCCC2=O)C1` (centres undefined) reads 11.4% (inactive); that for `O=C1CC(Sc2nnc(-c3ccccc3)o2)C(=O)N1c1ccccc1` (centres undefined), -3.28% (inactive).
With `O=C1OCCC1Sc1nnc(-c2ccccc2)o1` (centres undefined), the inhibition is -4.39% (inactive).
The result for `COc1ccccc1OCC(=O)Nc1ccc(S(=O)(=O)N2CCOCC2)cc1` reads -3.94% (inactive); that for `CCCCn1c(=O)[nH]c(=O)c2c1nc(-c1ccsc1)n2Cc1ccccc1`, 7.19% (inactive).
The result for `CCC(=O)Nc1ccc(C2=Nn3c(nnc3C(C)C)SC2)cc1` reads 9.12% (inactive); that for `CC(C)c1nnc2n1N=C(c1ccc(Cl)cc1)CS2`, 45.3% (inactive).
The result for `Cc1ccc(CN2CCSc3ccc(C(=O)NCC4CCCO4)cc32)cc1` (centres undefined) reads -1.08% (inactive); that for `Nc1cc([N+](=O)[O-])ccc1Nc1ccccc1`, 2.95% (inactive); that for `Nc1ccc(Nc2ccc([N+](=O)[O-])cc2[N+](=O)[O-])cc1`, 4.35% (inactive).
Regarding `COc1ccc2sc(-c3ccc(S(C)(=O)=O)cc3)c(C(=O)NCCc3c[nH]c4ccccc34)c2c1`, the inhibition is 0.16% (inactive).
Then `CN1C(=O)N(C)C(=O)C2(Cc3cc(N)ccc3N3CCN(c4ccccc4F)CC32)C1=O` (centres undefined), with -0.78% (inactive).
The result for `Cc1ccc(C(=O)NC(=S)N(C)C2CCCCC2)cc1` reads 62.7% (inactive); that for `CN(C(=S)NC(=O)c1ccccc1)C1CCCCC1`, 60.5% (inactive).
Turning to `O=C(NCc1ccc2c(c1)OCO2)C1CCC(CNS(=O)(=O)c2ccc(Cl)cc2)CC1` (centres undefined), the inhibition is -12% (inactive).
Then `O=C(CN1C(=O)NC2(CCCC2)C1=O)N1CCN(S(=O)(=O)c2ccc(Cl)c(C(F)(F)F)c2)CC1`, with -1.26% (inactive).
The result for `CC1CCCC(C)N1/N=C/c1cccc(Br)c1` (centres undefined) reads 2.02% (inactive); that for `Brc1ccc2[nH]cc(/C=N/N3CCCCC3)c2c1`, -3.65% (inactive).
Then `CCCCNS(=O)(=O)c1ccc(OC)c2ncccc12`, with -7.49% (inactive).
With `COc1cc(NC(=O)c2ccc3snnc3c2)cc(OC)c1`, the inhibition was -2.63% (inactive).
Then `COC(=O)[C@H](C)NC(=O)c1cc2c(cn1)[nH]c1ccccc12`, with 25.1% (inactive); and `C[C@H](NC(=O)c1cc2c(cn1)[nH]c1ccccc12)C(=O)O`, with 61.1% (inactive).
Then `Cc1cc(C)c2nc(-c3ccccn3)cc(C(=O)NCCc3ccc(S(N)(=O)=O)cc3)c2c1`, with 2.93% (inactive).
Then `NS(=O)(=O)c1ccc(NC(=O)CSC2=NC(=O)C(c3ccccc3)C(=O)N2)cc1` (centres undefined), with -4.16% (inactive); and `O=C(CSC1=NC(=O)C(c2ccccc2)C(=O)N1)Nc1cccc(Cl)c1` (centres undefined), with -1.6% (inactive).
On to `CC1CC(NC(=O)CC#N)CC(C)(C)C1` (centres undefined), for which the inhibition is -2.07% (inactive).
Then `CCNC(=O)CC1C(=O)N(c2ccc(C)cc2)C(=O)N1CCc1sccc1C` (centres undefined), with -0.52% (inactive).
The result for `COc1ccc(OC)c(N(CC(=O)Nc2ccccc2)S(=O)(=O)c2ccccc2)c1` reads -0.48% (inactive).
The result for `CC(C)(O)c1ccc2c(c1)CCC1C(C)(C(=O)O)CCCC21C` (centres undefined) reads -2.51% (inactive).
Regarding `CC1(C(=O)O)CCCC2(C)c3cc(O)ccc3CCC12` (centres undefined), the inhibition was -4.51% (inactive).
Take `Cc1cc(CN(C)C(=O)C2CCC(=O)N(CCc3ccccc3)C2)n[nH]1` (centres undefined): the inhibition is 8.05% (inactive).
The result for `CC(=O)Nc1ccc(SC(C)C(=O)NC(N)=O)cc1` (centres undefined) reads -6.23% (inactive).
Then `NC1=NC[C@H](Cc2ccc(O)cc2)N1CCc1cccc(F)c1`, with -2.28% (inactive); and `NC1=NC[C@@H](Cc2ccc(O)cc2)N1CCc1cccc2ccccc12`, with 7.62% (inactive).

(Values after PubChem BioAssay AID449762 (Southern Research Specialized Biocontainment Screening …, 2010).)
